# From PubChem BioAssay AID2284418 (EPA ToxCast)
# Results filed as inconclusive are left out. Calls of active or inactive are those of the source. The calls were made as follows: active = hit-call score of the fitted dose curve at least 0.9, where 1 is the maximum; inconclusive = response in the unintended direction; inactive = score below 0.9.
# System: SRY-box transcription factor 17 (SOX17) Protein Expression, Deisenroth Lab, SOX17 (gene 64321)
# Assay: CCTE_Deisenroth_DEVTOX-GLR_Meso_SOX17: CCTE's DevTox GLR-Meso Assay Evaluation of SRY-box transcription factor 17 (SOX17) Protein Expression, Deisenroth Lab
# Experimental: CCTE_Deisenroth_DEVTOX-GLR_Meso assay is a cell-based, multiplex-readout assay that uses RUES2-GLR, a human pluripotent cell line, with measurements taken at 48 hours after chemical dosing in a 384-well microplateCCTE_Deisenroth_DEVTOX-GLR_Meso_SOX17 is 1 of 4 assay components calculated from the CCTE_Deisenroth_DEVTOX-GLR_Meso assay and it measures an the percentage of cells in an endoderm state. Using a type of inducible fluorescent protein reporter, gain-of-signal activity can be used to understand changes in gene expression with fluorescent microscopy. The percentage of SOX17+ cells are determined by calculating the number of SOX17+ cells divided by cell count. To generalize the intended target to other relatable targets, this assay component is annotated to the transcription factor intended target family, where the subfamily is SRY-related HMG-box.Data from the assay component CCTE_Deisenroth_DEVTOX-GLR_Meso_SOX17 was analyzed as 1 assay endpoint. The endpoint is the percent SOX17+ cell population minus the 0.2% DMSO control in the CCTE_Deisenroth_DEVTOX-GLR_Meso assay. This assay endpoint can be referred to as a secondary readout since this assay has produced multiple assay endpoints where this one serves as a measure of endoderm differentiation.
# All assay protocols are aligned to the DevTox GLR-Endo assay workflow. Cells are seeded into 384-well microplates for 24 hours prior to initiating differentiation in defined media for a total duration of 48 hours. A total of two chemical exposures are administered in 24-hour intervals during the 48-hour differentiation period. At the assay termination point, cells are fixed and stained with a fluorescent dye demarcating the nucleus. High-content imaging is used to acquire brightfield and fluorescent channel images across 5 fields per well. Cell identification and mean biomarker fluorescence intensities are calculated with image analysis software to determine the total cell counts for viability assessment and the biomarker expression frequency for each lineage-dependent assay. A typical experimental design tests a 10-point concentration series (1 nM - 200 uM) for 28 compounds in single technical replicate. Assay plate controls include non-differentiated pluripotent cells (baseline control), lineage-specific differentiated cells (differentiation control), and DMSO solvent exposed differentiated cells (solvent control). Experiments typically comprise a minimum of four experimental replicates (n=4).
SMILES,AC50,outcome
CC/C(=C(/CC)c1ccc(O)cc1)c1ccc(O)cc1,6.47 µM (active),
CCN(CC)CCNC(=O)c1c(C)[nH]c(/C=C2\C(=O)Nc3ccc(F)cc32)c1C,0.8 µM (active),
O=C1NC(=O)C(c2ccccc2)(c2ccccc2)N1,146 µM (active),
CC1=C(/C=C/C(C)=C/C=C/C(C)=C/C(=O)O)C(C)(C)CCC1,22 µM (active),
O=C1CCC(N2C(=O)c3ccccc3C2=O)C(=O)N1 (centres undefined),,inactive
CS(=O)(=O)OCCCCOS(C)(=O)=O,107 µM (active),
CN(Cc1cnc2nc(N)nc(N)c2n1)c1ccc(C(=O)N[C@@H](CCC(=O)O)C(=O)O)cc1,0.0944 µM (active),
CC1=C(/C=C/C(C)=C/C=C/C(C)=C\C(=O)O)C(C)(C)CCC1,30.2 µM (active),
O=C1NS(=O)(=O)c2ccccc21,,inactive
Nc1cccc2c1C(=O)N(C1CCC(=O)NC1=O)C2=O (centres undefined),,inactive
CCCC(CCC)C(=O)O,,inactive
CC(C)(c1ccc(O)cc1)c1ccc(O)cc1,142 µM (active),
Nc1nc2ncc(CNc3ccc(C(=O)N[C@@H](CCC(=O)O)C(=O)O)cc3)nc2c(=O)[nH]1,,inactive
O=c1[nH]cc(F)c(=O)[nH]1,22.6 µM (active),
